± gives the standard deviation.
test system: MILI (PIWIL2) piRISC loaded with piRNA #1 (26 nt); test: pre-steady-state target cleavage rate (min^-1); guide: piRNA #1 5'p-UGAGGUAGUAGGUUGUAUAGUAUCCA; MIWI and MILI are mouse PIWI proteins and EfPiwi is from a freshwater sponge; tags in brackets are library labels; higher = faster piRNA-guided slicing of the target; settings: auxiliary factor: 500 nM mouse GTSF1
Procedure, shortened: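 In HEPES–potassium acetate buffer at 33 °C, […] transcribed, DNA-blocked target RNA library was mixed with 1 nM active affinity-purified piRISC carrying one synthetic guide, with or without 500 nM GTSF1 partner protein, for 0–8 or 0–960 min. Uncleaved targets were sequenced and normalised to depth and to weakly complementary targets; three trials were pooled and k3 was capped at 0.0001 min^-1. The pre-steady-state cleavage rate followed from a burst-and-steady-state fit.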
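Also: 1 nM active piRISC with 0.1 nM target library at 33 °C single turnover.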

Sequence | pre-steady-state target cleavage rate
GGAGACCUAACAAUACUACCUACUACCUCA | 0.0399 ± 0.013
GGAGACCUAUGAUAUGAACCUACUACACUCA | < 0.0001
GGAGACCUAUCUAUACAACCUACAACCUGA | 0.0151 ± 0.0061
GGAGACCUAUGAUAUCAAGGAACUACCUCA | < 0.0001
GGAGACCUUACUAAACAUCCUACUACCUCA | 0.208 ± 0.017
GGAGACCUAAGUAUACAACCUACUUCCUCA | 0.0285 ± 0.0069
GGAGACCUAUGAUUACAAUCUACUACCUCA | 0.00319 ± 0.0026
GGAGACCUUACUAAACAACCAACUACCUCA | 0.00386 ± 0.0036
GGAGACCUAACUAUACAGCCUACUACCUCA | 0.0605 ± 0.018
GGAGACCUUACUAUUCAACCUACUACCACA | 0.161 ± 0.016
GGAGACGAUAGUAUACAACCUUCUACCUCA | 0.00961 ± 0.003
GGAGACCUAACUAUUCAACCUACUACCACA | 0.118 ± 0.022
GGAGACCUAUCAAUACAACCAACUACCUCA | 0.00756 ± 0.0033
GGAGACCUAUGUAAACAACGUACUACCUCA | 0.0029 ± 0.002
GGAGACCUAUGUAAUCAACCUACUACCUCA | 0.00445 ± 0.003
GGAGACCAUACUUUACAACCUACUACCACA | 0.226 ± 0.023
GGAGACCUAUGAUAACAACCUACGACCUCA | 0.0039 ± 0.0025
GGAGACCUAUGUAUACAACCUACUGCCUCA | 0.0511 ± 0.0081
GGAGACCUAUCAAUACAACCUACUACCACA | 0.0775 ± 0.019
GGAGAGGAUAGUAAACAACCUACUACCUCA | 0.0497 ± 0.011

Sequence | pre-steady-state target cleavage rate
GGAGACCAUACUUUACAACCUACUAGCUCA | 0.0628 ± 0.015
GGAGACCUAUGAUAUGUACUCUACUACCUCA | < 0.0001
GGAGACCUAUCUAUACUACCUACUACCACA | 0.117 ± 0.015
GGAGACCUAUGAUAACAAGCCUACUACCUCA | < 0.0001
GGAGACGAUAGUAUACAACCUACUACCACA | 0.136 ± 0.015
GGAGAGGAUACAAUUCAACCUACUACCUCA | 0.174 ± 0.012
GGAGACCUAUGAUAUGUACCUACUACCGCA | < 0.0001
GGAGACCUAUCUAUACAACCUACUACCAUCA | 0.123 ± 0.016
GGAGACCUAUGUAUACUUGCUACUACCUCA | 0.00505 ± 0.0014
GGAGACCUUACUAUACAACCUACUUGGAGA [g7:g22:cont:t1A] | 0.00375 ± 0.0034
GGAGACCUAUCUAUAGAAGCUACUACCUCA | 0.143 ± 0.019
GGAGACCUAUGAUAUGUUCCUACUACCUGA | < 0.0001
GGAGACCUAUGUACACAACCUACUACCUCA | 0.0498 ± 0.0086
GGAGACCUAUCUAUAGAACCUACUACCUGA | 0.00618 ± 0.0029
GGAGACCUAUGAAUACUUCCUACUACCUCA | 0.00297 ± 0.0022
GGAGACGAUACUAUACAACCUACAUGCUCA | 0.0563 ± 0.016
GGAGACCAUACUAUUCAACCUUCUACCUCA | 0.00695 ± 0.0026
GGAGACCUAACUAUAGAACCUACUACCUGA | 0.0124 ± 0.008
GGAGACCUUACUAUACAACCUAGCUACCUCA | 0.0317 ± 0.0069
GGAGACCUAUGAUAUGAACCUACUUACCUCA | < 0.0001

— the supplement of paper PMC10338343
